# Measured values: PMC9911399, “Two distinct binding modes provide the RNA-binding protein RbFox with extraordinary sequence specificity”
# Substitutions are numbered along the chain they refer to; changes in the protein carry UniProt numbers. In all, about 16,000 sequences were measured (“ka relative to ugcaugu”: median about 0.096, highest 2% from about 0.35 on). Many of the other results were omitted from the sample, so the highest values are more common in it than they were.
# T1: RBFOX1 RRM RbFoxmut (Fox-RRM*) (Homo sapiens, UniProt Q9NWB1 109-208, R118D;E147R;N151S;E152T)
# T1 sequence: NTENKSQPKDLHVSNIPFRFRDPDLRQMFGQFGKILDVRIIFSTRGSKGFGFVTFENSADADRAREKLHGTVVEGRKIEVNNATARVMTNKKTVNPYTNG
# B1: CUACGGU (DNA:RNA)
# RNA: GGGAGACCGGAAUUCAGAUUGUCCCUACGGUUUAAAUCCCGUCGUAGCCACCA
# DNA 1: CAATCTGAATTCCGGTCTCCC
# DNA 2: TGGTGGCTACGACGGGATT
# B2: CUCUAUU (DNA:RNA)
# RNA: B1 RNA with A27C, C28U, G29A, G30U
# DNA 1: CAATCTGAATTCCGGTCTCCC
# DNA 2: TGGTGGCTACGACGGGATT
# B3: UGCCUAC (DNA:RNA)
# RNA: B1 RNA with C25U, U26G, A27C, G29U, G30A, U31C
# DNA 1: CAATCTGAATTCCGGTCTCCC
# DNA 2: TGGTGGCTACGACGGGATT
# B4: GGCUUCC (DNA:RNA)
# RNA: GGGAGACCGGAAUUCAGAUUGUCCGGCUUCCUUAAAUCCCGUCGUAGCCACCA
# DNA 1: CAATCTGAATTCCGGTCTCCC
# DNA 2: TGGTGGCTACGACGGGATT
# B5: AAAUCUA (DNA:RNA)
# RNA: B1 RNA with C25A, U26A, C28U, G29C, G30U, U31A
# DNA 1: CAATCTGAATTCCGGTCTCCC
# DNA 2: TGGTGGCTACGACGGGATT
# B6: ACCACCC (DNA:RNA)
# RNA: B4 RNA with G25A, G26C, U28A, U29C
# DNA 1: CAATCTGAATTCCGGTCTCCC
# DNA 2: TGGTGGCTACGACGGGATT
# B7: UCUGUUU (DNA:RNA)
# RNA: B1 RNA with C25U, U26C, A27U, C28G, G29U, G30U
# DNA 1: CAATCTGAATTCCGGTCTCCC
# DNA 2: TGGTGGCTACGACGGGATT
# B8: CGUCGUG (DNA:RNA)
# RNA: B1 RNA with U26G, A27U, G30U, U31G
# DNA 1: CAATCTGAATTCCGGTCTCCC
# DNA 2: TGGTGGCTACGACGGGATT
# B9: UGCACCA (DNA:RNA)
# RNA: B4 RNA with G25U, U28A, U29C, C31A
# DNA 1: CAATCTGAATTCCGGTCTCCC
# DNA 2: TGGTGGCTACGACGGGATT
# B10: UGCACCG (DNA:RNA)
# RNA: B4 RNA with G25U, U28A, U29C, C31G
# DNA 1: CAATCTGAATTCCGGTCTCCC
# DNA 2: TGGTGGCTACGACGGGATT
# B11: UGCACGG (DNA:RNA)
# RNA: B4 RNA with G25U, U28A, U29C, C30G, C31G
# DNA 1: CAATCTGAATTCCGGTCTCCC
# DNA 2: TGGTGGCTACGACGGGATT
# B12: CCUGCAC (DNA:RNA)
# RNA: B1 RNA with U26C, A27U, C28G, G29C, G30A, U31C
# DNA 1: CAATCTGAATTCCGGTCTCCC
# DNA 2: TGGTGGCTACGACGGGATT
# B13: CUGCACC (DNA:RNA)
# RNA: B1 RNA with A27G, G29A, G30C, U31C
# DNA 1: CAATCTGAATTCCGGTCTCCC
# DNA 2: TGGTGGCTACGACGGGATT
# B14: UGCACGU (DNA:RNA)
# RNA: B1 RNA with C25U, U26G, A27C, C28A, G29C
# DNA 1: CAATCTGAATTCCGGTCTCCC
# DNA 2: TGGTGGCTACGACGGGATT
# B15: UGCACGA (DNA:RNA)
# RNA: B4 RNA with G25U, U28A, U29C, C30G, C31A
# DNA 1: CAATCTGAATTCCGGTCTCCC
# DNA 2: TGGTGGCTACGACGGGATT
# B16: CUGCACG (DNA:RNA)
# RNA: B1 RNA with A27G, G29A, G30C, U31G
# DNA 1: CAATCTGAATTCCGGTCTCCC
# DNA 2: TGGTGGCTACGACGGGATT
# B17: UGCCACG (DNA:RNA)
# RNA: B4 RNA with G25U, U28C, U29A, C31G
# DNA 1: CAATCTGAATTCCGGTCTCCC
# DNA 2: TGGTGGCTACGACGGGATT
# B18: GUCUGGU (DNA:RNA)
# RNA: B1 RNA with C25G, A27C, C28U
# DNA 1: CAATCTGAATTCCGGTCTCCC
# DNA 2: TGGTGGCTACGACGGGATT
# B19: AAACGGC (DNA:RNA)
# RNA: B1 RNA with C25A, U26A, U31C
# DNA 1: CAATCTGAATTCCGGTCTCCC
# DNA 2: TGGTGGCTACGACGGGATT
# B20: UCAUAGC (DNA:RNA)
# RNA: B1 RNA with C25U, U26C, C28U, G29A, U31C
# DNA 1: CAATCTGAATTCCGGTCTCCC
# DNA 2: TGGTGGCTACGACGGGATT
# B21: ACGGCGA (DNA:RNA)
# RNA: B1 RNA with C25A, U26C, A27G, C28G, G29C, U31A
# DNA 1: CAATCTGAATTCCGGTCTCCC
# DNA 2: TGGTGGCTACGACGGGATT
# B22: CUUUAUC (DNA:RNA)
# RNA: B1 RNA with A27U, C28U, G29A, G30U, U31C
# DNA 1: CAATCTGAATTCCGGTCTCCC
# DNA 2: TGGTGGCTACGACGGGATT
# B23: AAGCCUG (DNA:RNA)
# RNA: B1 RNA with C25A, U26A, A27G, G29C, G30U, U31G
# DNA 1: CAATCTGAATTCCGGTCTCCC
# DNA 2: TGGTGGCTACGACGGGATT
# B24: CAGGCUA (DNA:RNA)
# RNA: B1 RNA with U26A, A27G, C28G, G29C, G30U, U31A
# DNA 1: CAATCTGAATTCCGGTCTCCC
# DNA 2: TGGTGGCTACGACGGGATT
# B25: ACACAAA (DNA:RNA)
# RNA: B1 RNA with C25A, U26C, G29A, G30A, U31A
# DNA 1: CAATCTGAATTCCGGTCTCCC
# DNA 2: TGGTGGCTACGACGGGATT
# B26: GGUUCUG (DNA:RNA)
# RNA: B4 RNA with C27U, U29C, C30U, C31G
# DNA 1: CAATCTGAATTCCGGTCTCCC
# DNA 2: TGGTGGCTACGACGGGATT
# B27: UGGCGUG (DNA:RNA)
# RNA: B1 RNA with C25U, U26G, A27G, G30U, U31G
# DNA 1: CAATCTGAATTCCGGTCTCCC
# DNA 2: TGGTGGCTACGACGGGATT
# B28: AGCCUGC (DNA:RNA)
# RNA: B4 RNA with G25A, U28C, C30G
# DNA 1: CAATCTGAATTCCGGTCTCCC
# DNA 2: TGGTGGCTACGACGGGATT
# B29: AGCCAGC (DNA:RNA)
# RNA: B4 RNA with G25A, U28C, U29A, C30G
# DNA 1: CAATCTGAATTCCGGTCTCCC
# DNA 2: TGGTGGCTACGACGGGATT
# B30: CAGCAUA (DNA:RNA)
# RNA: B1 RNA with U26A, A27G, G29A, G30U, U31A
# DNA 1: CAATCTGAATTCCGGTCTCCC
# DNA 2: TGGTGGCTACGACGGGATT
# B31: AGCAUAA (DNA:RNA)
# RNA: B4 RNA with G25A, U28A, C30A, C31A
# DNA 1: CAATCTGAATTCCGGTCTCCC
# DNA 2: TGGTGGCTACGACGGGATT
# B32: AUGCUGC (DNA:RNA)
# RNA: B1 RNA with C25A, A27G, G29U, U31C
# DNA 1: CAATCTGAATTCCGGTCTCCC
# DNA 2: TGGTGGCTACGACGGGATT
# B33: ACCAGCA (DNA:RNA)
# RNA: B4 RNA with G25A, G26C, U28A, U29G, C31A
# DNA 1: CAATCTGAATTCCGGTCTCCC
# DNA 2: TGGTGGCTACGACGGGATT
# B34: CAGCAUG (DNA:RNA)
# RNA: B1 RNA with U26A, A27G, G29A, G30U, U31G
# DNA 1: CAATCTGAATTCCGGTCTCCC
# DNA 2: TGGTGGCTACGACGGGATT
# B35: AUGCUUG (DNA:RNA)
# RNA: B1 RNA with C25A, A27G, G29U, G30U, U31G
# DNA 1: CAATCTGAATTCCGGTCTCCC
# DNA 2: TGGTGGCTACGACGGGATT
# B36: CAGCAUC (DNA:RNA)
# RNA: B1 RNA with U26A, A27G, G29A, G30U, U31C
# DNA 1: CAATCTGAATTCCGGTCTCCC
# DNA 2: TGGTGGCTACGACGGGATT
# B37: AGCAUGC (DNA:RNA)
# RNA: B4 RNA with G25A, U28A, C30G
# DNA 1: CAATCTGAATTCCGGTCTCCC
# DNA 2: TGGTGGCTACGACGGGATT
# B38: ACCAUGC (DNA:RNA)
# RNA: B4 RNA with G25A, G26C, U28A, C30G
# DNA 1: CAATCTGAATTCCGGTCTCCC
# DNA 2: TGGTGGCTACGACGGGATT
# B39: AGCAUGA (DNA:RNA)
# RNA: B4 RNA with G25A, U28A, C30G, C31A
# DNA 1: CAATCTGAATTCCGGTCTCCC
# DNA 2: TGGTGGCTACGACGGGATT
# Molecular target: T1, RBFOX1 RRM RbFoxmut (Fox-RRM*)
# Test: EMSA; HiTS-Eq, 1 nM pool, 10 min; buffer printed only for the single-RNA assays: 10 mM Tris pH 7.5, 150 mM NaCl, 3.4 mM EDTA, 0.001% NP-40, 30 C
# Conditions: tags: His6 N-terminal (pET28a); label: 5' 32P
# Summary of the method: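 Purified RbFox RRM (wild type or mutant) was equilibrated for 10 min in 50 µL with 1 nM of a 5′-radiolabelled pool of RNA with 7 randomized nucleotides, its flanks annealed to DNA oligonucleotides, across increasing protein concentrations. Free RNA was separated by 8% native PAGE, excised, reverse-transcribed, PCR-barcoded and sequenced on an Illumina HiSeq 2500. Relative association constants came from read-count changes of each variant against the control reaction, normalised to the cognate motif.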
row,Binder,binding signal
1,B1,0.0878 KA relative to UGCAUGU
2,B2,0.107 KA relative to UGCAUGU
3,B3,0.105 KA relative to UGCAUGU
4,B4,0.142 KA relative to UGCAUGU
5,B5,0.088 KA relative to UGCAUGU
6,B6,0.0531 KA relative to UGCAUGU
7,B7,0.0825 KA relative to UGCAUGU
8,B8,0.156 KA relative to UGCAUGU
9,B9,0.158 KA relative to UGCAUGU
10,B10,0.223 KA relative to UGCAUGU
11,B11,0.308 KA relative to UGCAUGU
12,B12,0.09 KA relative to UGCAUGU
13,B13,0.141 KA relative to UGCAUGU
14,B14,0.362 KA relative to UGCAUGU
15,B15,0.368 KA relative to UGCAUGU
16,B16,0.626 KA relative to UGCAUGU
17,B17,0.158 KA relative to UGCAUGU
18,B18,0.192 KA relative to UGCAUGU
19,B19,0.085 KA relative to UGCAUGU
20,B20,0.116 KA relative to UGCAUGU

row,Binder,binding signal
1,B21,0.1 KA relative to UGCAUGU
2,B22,0.0598 KA relative to UGCAUGU
3,B23,0.0848 KA relative to UGCAUGU
4,B24,0.0916 KA relative to UGCAUGU
5,B25,0.0812 KA relative to UGCAUGU
6,B26,0.208 KA relative to UGCAUGU
7,B27,0.321 KA relative to UGCAUGU
8,B28,0.0804 KA relative to UGCAUGU
9,B29,0.0776 KA relative to UGCAUGU
10,B30,0.137 KA relative to UGCAUGU
11,B31,0.0973 KA relative to UGCAUGU
12,B32,0.126 KA relative to UGCAUGU
13,B33,0.121 KA relative to UGCAUGU
14,B34,0.965 KA relative to UGCAUGU
15,B35,0.361 KA relative to UGCAUGU
16,B36,0.307 KA relative to UGCAUGU
17,B37,0.495 KA relative to UGCAUGU
18,B38,0.0949 KA relative to UGCAUGU
19,B39,0.524 KA relative to UGCAUGU
